Test results reported in the supplement of paper PMC12350171.
Structures can show the parent of a compound that is named as a salt. A number with no mark means an inactive call.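 Rule for the calls: active = normalised median growth AUC below 0.1 of DMSO control; inactive = AUC 0.1 or higher.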

Tested on: P. vulgatus RND KO
Experiment: growth AUC normalised to DMSO control (median) (fraction of control); higher = less growth inhibition, active = hit call of the paper
Conditions: 20 µM
Method in brief: (§1)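 After two overnight anaerobic passages, strains were inoculated at OD578 0.01 into mGAM in 96-well plates containing approved-drug library compounds at 20 μM and 1% DMSO. Growth was followed by reading OD578 hourly for 24 h within an anaerobic incubator. Area under the curve, taken by the trapezoidal rule up to the start of stationary phase, was normalised to same-plate vehicle wells, and the median of three biological replicates is listed.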
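Note: active when median AUC fell below 0.1.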

SMILES | growth AUC normalised to DMSO control
CCCCCNC(=N)N/N=C/c1c[nH]c2ccc(OC)cc12 [Tegaserod maleate] | 0.999
COc1ccc(-c2ccc3cc(C(=O)O)ccc3c2)cc1C12CC3CC(CC(C3)C1)C2 [Adapalene] | 1.03
CN1CC(O)c2cc(N=NC(N)=O)c(O)cc21 (configuration not stated) [Carbazochrome] | 0.999

Tested on: P. vulgatus WT
Experiment: as above
Conditions: 20 µM
Method in brief: as §1

SMILES | growth AUC normalised to DMSO control
CCCCCOC(=O)Nc1nc(=O)n([C@@H]2O[C@H](C)[C@@H](O)[C@H]2O)cc1F [Capecitabine] | 0.998
CC(C)(C)C(O)/C=C/c1ccc2c(c1)OCO2 (configuration not stated) [Stiripentol] | 1.02
COc1cc(N)cn[n+]1-c1ccccc1 [Amezinium metilsulfate] | 1
Nc1ccc2cc3ccc(N)cc3nc2c1 [Proflavine hemisulfate] | 0.995
Nc1cc(C(Cl)=C(Cl)Cl)c(S(N)(=O)=O)cc1S(N)(=O)=O [Clorsulon] | 0.998
O=C(NC1CCN(CCCCC2(C(=O)NCC(F)(F)F)c3ccccc3-c3ccccc32)CC1)c1ccccc1-c1ccc(C(F)(F)F)cc1 [Lomitapide] | 1.05
CCOC(=O)c1ccc(C#Cc2ccc3c(c2)C(C)(C)CCS3)nc1 [Tazarotene] | 1.02
C/C(=C(\CCOC(=O)c1ccccc1)SS/C(CCOC(=O)c1ccccc1)=C(/C)N(C=O)Cc1cnc(C)nc1N)N(C=O)Cc1cnc(C)nc1N [Bisbentiamine] | 1.07
C[C@@H]1CCO[C@H]2Cn3cc(C(=O)NCc4ccc(F)cc4F)c(=O)c(O)c3C(=O)N12 [Dolutegravir] | 0.049 (active)
